Inconclusive results are not listed. A call without a number means that no potency is given here. The source made the active and inactive calls. Calls follow the shape of the dose curve; as a rule, active = well fitted inhibition curve with a large enough effect; inconclusive = small, poorly fitted or top-dose-only effect; inactive = no such curve, though single readings can be large or run the other way.
Test: P-glycoprotein substrates identified in KB-3-1 adenocarcinoma cell line, qHTS therapeutic library screen (AID 1346986); also: nearly all actives have a fitted effect of over 60% in size;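 also: potency is for cytotoxicity meaning loss of cell viability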
Conditions: KB-3-1 parental cells viability, CellTiter-Glo, 72 h; series mostly up to 44.5 µM; activity change, negative = cytotoxicity: at the top concentration
In short: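 Compounds were tested in dose-response against KB-3-1 and KB-8-5-11 cells at 37 degree C for 72 h, and viability was measured by luminescence. AC50 values came from curve fitting with class-based activity calls.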
Potency is read from the fitted curve at half-maximal effect.

Row | SMILES | outcome | activity change, negative = cytotoxicity | Potency
1 | C=C1C(=O)O[C@@H]2C[C@@]3(C)C[C@@H](O)C[C@H](C)C3=C[C@H]12 | inactive | – | –
2 | CC(C)S(=O)(=O)c1ccc2nccc(Nc3ccc4scnc4c3)c2c1 | inactive | – | –
3 | COc1cc(OC)c2c(=O)[nH]c(-c3cc(C)c(OCCO)c(C)c3)nc2c1 | inactive | – | –
4 | C=C1C(=O)OC2/C=C(\CO)CC/C=C(\C=O)C(O)C(OC(=O)C(C)CC)C12 (centres undefined) | inactive | – | –
5 | C=C1C(=O)O[C@@H]2/C=C(\CO)CC/C=C(/C=O)C[C@H](O)[C@@H]12 | inactive | – | –
6 | COc1cc2ncnc(Oc3ccc(CC(=O)Nc4cnn(C(C)C)c4)cc3)c2cc1OC | – | -1.91% (inactive) | –
7 | COC1CC(O[C@H]2CC[C@]3(C)C4CC[C@@]5(C)C(=O)[C@]4(CC[C@@H]3C2)CC[C@@H]5C2=CC(=O)OC2)OC(C)C1OC1OC(COC2OC(CO)C(O)C(O)C2O)C(O)C(O)C1O (some centres undefined) | – | – | 3.48 µM (active)
8 | C=CC(=O)Nc1cccc(Nc2nc(Nc3ccc(NC4CN(CCF)C4)cc3OC)ncc2C(F)(F)F)c1 | – | – | 10.3 µM (active)
9 | C#Cc1cccc(Nc2nc3cc(C(=O)O)ccc3c3cncnc23)c1 | – | – | 5.8 µM (active)
10 | CC1(C)CCC2(C(=O)OC3OC(COC4OC(CO)C(O)C(O)C4O)C(O)C(O)C3O)CCC3(C)C(=CCC4C5(C)CCC(OC6OCC(O)C(O)C6O)C(C)(C)C5CCC43C)C2C1O (centres undefined) | inactive [at 9.29 µM] | – | –
11 | COc1cccc(CN(C(=O)CC(C)(C)C)[C@H]2C[C@H](C(=O)N3CCNCC3)N(Cc3ccc4c(c3)OCO4)C2)c1 | inactive | – | –
12 | CO[C@H]1O[C@@H]2O[C@@]3(C)CCC4[C@H](C)CCC([C@H]1C)[C@]42OO3 (some centres undefined) | inactive | – | –
13 | CC1(C)CCCC2(C)C1C(OC(=O)/C=C/C=C/C=O)C=C1COC(=O)C12O (centres undefined) | inactive [at 17.4 µM] | – | –
14 | N#Cc1ccc2ncnc(NCCc3ccccc3)c2c1 | – | – | 16.4 µM (active)
15 | CC(C)(CO)c1cc2cc(NC(=O)C3(c4ccc5c(c4)OC(F)(F)O5)CC3)c(F)cc2n1CC(O)CO (centres undefined) | inactive | – | –
16 | C=CC(=O)N1CC(N2CCN(C(=O)CNc3cc(C4CC4)c(Cl)cc3O)CC2)C1 | inactive | – | –
17 | CC(=O)O[C@@H]1CC2C(/C=C(\C)C(=O)[C@@]3(O)C[C@@H](C)[C@H](OC(=O)c4ccccc4)C3/C=C/1C)C2(C)C (some centres undefined) | inactive [at 17.4 µM] | – | –
18 | CC1(C)CN(C(=O)c2ccc(-c3cccc4nc(NC(=O)C5CC5)nn34)cc2)C1 | inactive | – | –
19 | Cc1nc(NC(=O)N2CCC[C@H]2C(N)=O)sc1-c1ccnc(C(C)(C)C(F)(F)F)c1 | – | – | 11.6 µM (active)
20 | COc1ccc(-c2c(C)nn3c(NCCN4CCOCC4)cc(C)nc23)cc1OC | inactive | – | –

Row | SMILES | outcome | activity change, negative = cytotoxicity | Potency
21 | C=C[C@]1(C)C[C@H](O)[C@H]2C(=C)C(=O)O[C@@H]2[C@H]1C(=C)CO | inactive | – | –
22 | CC(=O)OC1C(O)CC2(C)C(CCC3(C)C2CC=C2C4C5(CCC(CO[C@@H]6O[C@H](CO)[C@@H](O)[C@H](O)[C@H]6O)(OC5=O)C4(C)O)C(O)CC23C)C1(C)C (some centres undefined) | inactive [at 17.4 µM] | – | –
23 | Cn1sc(=O)n(Cc2ccccc2)c1=O | – | – | 7.31 µM (active)
24 | Cn1cc(C2=C(c3coc4ccccc34)C(=O)NC2=O)c2cc(Br)ccc21 | inactive | – | –
25 | Cc1cc2c(F)c(Oc3ncnn4cc(OCC(C)OC(=O)C(C)N)c(C)c34)ccc2[nH]1 (centres undefined) | – | – | 16.4 µM (active)
26 | C/C(=N\N=C(N)N)c1cc(NC(=O)CCCCCCCCC(=O)Nc2cc(/C(C)=N/N=C(N)N)cc(/C(C)=N/N=C(N)N)c2)cc(/C(C)=N/N=C(N)N)c1 | – | – | 14.6 µM (active)
27 | O=c1cc(N2CCN(c3cccc(C(F)(F)F)c3)CC2)[nH]c(=O)n1C1CCCCC1 | inactive | – | –
28 | C=C1C(=O)O[C@@H]2C[C@H](C)[C@@H]3CC(=O)[C@H](O)[C@@]3(C)C[C@H]12 | inactive | – | –
29 | CC(C)(F)CC(NC(c1ccc(-c2ccc(S(C)(=O)=O)cc2)cc1)C(F)(F)F)C(=O)NC1(C#N)CC1 (centres undefined) | inactive | – | –
30 | COC1C(OC(=O)/C=C/C=C/C=C/C=C/C(=O)O)CCC2(CO2)C1C1(C)OC1CC=C(C)C (centres undefined) | inactive [at 17.4 µM] | – | –
31 | NC(=O)c1nc(Nc2ccccc2)sc1NC(=O)C1CCCCC1 | inactive | – | –
32 | C=C(C)C(=O)O[C@H]1[C@H]2C(=C)C(=O)O[C@@H]2/C=C(\CO)CC/C=C(/C=O)[C@@H]1O | inactive | – | –
33 | Cc1nc(NC(=O)N2CCCC2C(N)=O)sc1-c1ccnc(C(C)(C)C(F)(F)F)c1 (centres undefined) | – | – | 23.1 µM (active)
34 | CCN1CCN(Cc2ccc(NC(=O)c3ccc(C)c(Oc4ccnc5[nH]ccc45)c3)cc2C(F)(F)F)CC1 | – | – | 16.4 µM (active)
35 | COc1c(C)cc(NC(=O)c2nn(Cc3ccc(F)cc3)c3c2CN(C(=O)c2ccc[nH]2)C[C@]3(C)C(N)=O)cc1C | inactive [at 9.29 µM] | – | –
36 | CC1(CO)CC(O)[C@]2(C(=O)O)CCC34CC3(C=CC3[C@]5(C)C(CC[C@]34C)C(C)(CO)[C@@H](O)[C@H](O)[C@@H]5O)C2C1 (some centres undefined) | inactive [at 17.4 µM] | – | –
37 | CCN(Cc1ccccc1)C(=O)Cn1c(=O)n(C)c2cnc(-c3ccccc3)nc21 | inactive | – | –
38 | CN1CCc2cc3c(cc2C(=O)Cc2cc4c(cc2C1)OCO4)OCO3 | inactive | – | –
39 | CC1=C(c2ccc(NC(=O)c3c(F)cccc3F)cc2)CN(c2nccs2)CC1 | inactive | – | –

— PubChem BioAssay (NCATS)
